HEK293 tox: qHTS of GLP-1 Receptor Inverse Agonists: Cytotox Screen. HEK293 cAMP-luciferase reporter cells, luminescence, 24 h. Potency, µM (top dose mostly 38.3 µM), without a hit: top-dose activity change, negative = inhibition, usual class: inhibitors. actives 0.13% (n = 410,000). AID 624418, 2012;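 note: loss of luciferase light is scored as toxicity; potency is the fitted concentration of half-maximal effect; % is set by controls: 0 for no effect and ±100 for the full control effect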
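Quantitative HTS format, 1536 wells, 200 cells/uL seeded. Compounds: 23 nL, 24 h, 37 °C. Detection: luciferase reagent, luminescence at 12 min RT; decreased signal taken as cytotoxic.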
GLP-1R agonist: qHTS of GLP-1 Receptor Agonists. HEK293 GLP-1R CRE-luciferase, luminescence, 4-6 h; cells express a hypersensitive GLP-1R form. Potency, µM (titrated, usually from 45.6 µM), inactives show at the highest dose activation, most hits filed as activators. actives 0.007% (n = 380,000). AID 624172, 2012; note: potency is the fitted concentration of half-maximal effect; % of control where 0% means no effect
Target sequence (P43220 whole entry, looked up): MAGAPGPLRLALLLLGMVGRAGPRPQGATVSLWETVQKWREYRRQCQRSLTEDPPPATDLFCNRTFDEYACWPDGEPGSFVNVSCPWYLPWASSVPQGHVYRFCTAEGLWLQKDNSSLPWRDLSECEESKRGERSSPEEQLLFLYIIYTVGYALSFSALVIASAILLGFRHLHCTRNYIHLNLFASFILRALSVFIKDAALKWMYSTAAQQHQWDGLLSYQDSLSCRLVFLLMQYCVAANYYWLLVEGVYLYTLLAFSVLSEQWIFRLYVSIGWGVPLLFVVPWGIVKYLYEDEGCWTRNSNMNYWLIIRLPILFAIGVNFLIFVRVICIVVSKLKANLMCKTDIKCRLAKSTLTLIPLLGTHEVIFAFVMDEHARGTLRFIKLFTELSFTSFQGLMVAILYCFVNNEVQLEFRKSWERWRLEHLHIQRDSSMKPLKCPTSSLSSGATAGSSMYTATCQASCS
ClpP mod: qHTS Assay for Activators of ClpP; Potency, µM (highest dose often 57.5 µM), for the others: top-dose activity change, negative = active; AID 651965, 2013; purified B. subtilis ClpP, FRET peptide cleavage, 20 min; actives 1.9% (n = 340,000); active = well fitted falling curve with a large enough effect; inconclusive = small, poorly fitted or top-dose-only effect; inactive = no such curve, though single readings can be large or run the other way; note: potency is the fitted concentration of half-maximal effect; the source files actives as falling curves though it sought activators and does not explain the sign; nearly all actives have a fitted effect of over 65% in size
Target sequence (P80244 whole entry, looked up): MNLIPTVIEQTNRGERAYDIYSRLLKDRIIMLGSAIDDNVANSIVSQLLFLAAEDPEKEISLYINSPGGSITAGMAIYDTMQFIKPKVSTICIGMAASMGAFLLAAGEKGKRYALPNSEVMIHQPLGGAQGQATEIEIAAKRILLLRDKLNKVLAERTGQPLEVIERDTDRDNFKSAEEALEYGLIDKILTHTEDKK
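ClpP 10 microg/mL final, pH 8 Tris/KCl buffer with BSA, glycerol, Tween-20; compound pinned in; FRET-FV substrate; RT 20 min; Ex320/Em430; ΔFRET vs ADEP 5.8 microM, DMSO, no enzyme.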
p53 reactivation: qHTS assay for re-activators of p53 using a Luc reporter. actives 0.063% (n = 320,000). Potency, µM (doses to about 92.2 µM), for the others: at the highest dose activity change, positive = activation, actives largely listed as activators. H1299 p53-A138V BP100-luciferase reporter, luminescence, 24 h; note: potency is the fitted concentration of half-maximal effect; % of control where 0% means no effect; nearly all actives have a fitted effect of over 45% in size
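H1299 (p53-null), stable ts p53-A138V + BP100-Luc; 1000 cells/well, Opti-MEM/10% FBS; cpd 4 pt, 1:5; 24 h, 37 deg C, 5% CO2; detection reagent 10 min RT; luminescence.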
GLP-1R inv ag: qHTS of GLP-1 Receptor Inverse Agonists (Inhibition Mode); Glucagon-like peptide 1 receptor (Homo sapiens), P43220; HEK293 GLP-1R CRE-luciferase, luminescence, 24 h; GLP-1R form is constitutively active; Potency, µM (series often up to 38.3 µM), for the others: at the top dose activity change, negative = inhibition, hits mostly inhibitors; actives 1.6% (n = 410,000); note: potency is the fitted concentration of half-maximal effect; % is set by controls: 0 for no effect and ±100 for the full control effect; nearly all actives have a fitted effect of over 55% in size
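Using stably transfected HEK293 (constitutively active GLP-1R, cAMP-luciferase reporter), compounds were incubated 24 hr and luciferase measured by luminescence.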
LDHA block: qHTS assay for inhibitors of human lactate dehydrogenase; purified LDHA, NADH/diaphorase-resazurin fluorescence; hits give low values; actives 0.15% (n = 480,000); activity change, % (values are at about 110 or 230 µM); L-lactate dehydrogenase A chain (Homo sapiens), P00338; AID 1347041, 2019; in the data active = activity change below about -30%; inconclusive = mostly about -25% to -30%;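 note: plate controls were DMSO wells for no effect and wells without enzyme for full effect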
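LDH5 2 nM; NADH 0.06 mM, pyruvate 0.2 mM; 200 mM Tris pH 7.4, EDTA, Tween-20; 5 min RT. Detection: diaphorase 0.133 mg/mL + resazurin 37 µM, fluorescence ex540/em590 at 0 and 20 min; normalized to enzyme-free and DMSO wells.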
The depositor's hits bear a star; ! = repeats disagree; [ ] = dose if it differs, or a comment. The list is not random: actives were taken first. Their share in the collection is about 2.9%. Unless noted, calls come from the whole dose curve; as a rule, active = well fitted curve in the direction sought with a large enough effect; inconclusive = small, poorly fitted or top-dose-only effect, or another doubt; inactive = no such curve, though single readings can be large; an effect the other way counts as inactive or inconclusive.

For CCN(CC)c1ccc(/C=N/NC(=O)CC(C)C)cc1 the results were HEK293 tox 3%[0.307 µM], GLP-1R agonist 14%, ClpP mod 18µM*, p53 reactivation 8%, GLP-1R inv ag -5%[0.307 µM] and LDHA block -3.
For CCc1ccc(C(C(=O)NCc2ccc(OC)cc2)N(CCOC)C(=O)Cc2cccs2)cc1 (centres undefined) the results were HEK293 tox inconclusive, GLP-1R agonist 1%, ClpP mod 1%, p53 reactivation -8%, GLP-1R inv ag 10µM* and LDHA block -8.
Oc1ccc(N=Nc2cccc(C(F)(F)F)c2)cc1C=Nc1ccc(N2CCOCC2)cc1 was read as HEK293 tox 4%, GLP-1R agonist -2%, ClpP mod 2%, p53 reactivation 3%, GLP-1R inv ag 19% and LDHA block -1.
`COc1ccc(/C=N/NC(=O)CCc2n[nH]c(=O)[nH]c2=O)cc1OC` gave HEK293 tox 29%, GLP-1R agonist -1%, ClpP mod -6%, p53 reactivation 1%, GLP-1R inv ag 21% and LDHA block -10.
Screening COc1ccc(C(=O)NC(=S)Nc2ccc(CN3CCCCC3)cc2)cc1Cl returned HEK293 tox inconclusive, GLP-1R agonist 11%, ClpP mod 1%, p53 reactivation -2%, GLP-1R inv ag 8.9µM* and LDHA block -5.
`Cc1ccc(S(=O)(=O)N2CCC(C(=O)NCc3ccccc3CN3CCCC3)CC2)cc1` gave HEK293 tox 6%, GLP-1R agonist 6%, ClpP mod 0%, p53 reactivation 7%, GLP-1R inv ag inconclusive and LDHA block -8.
For CS(=O)(=O)N(CC(=O)N1CCCCCC1)c1cccc(Br)c1 the results were HEK293 tox -8%, GLP-1R agonist -5%, ClpP mod -2%, p53 reactivation -5%, GLP-1R inv ag 0% and LDHA block -11.
For CCOC(=O)CCNC(=O)N1CCCC(CNS(=O)(=O)Cc2ccccc2)C1 (centres undefined) the results were HEK293 tox 0%, GLP-1R agonist 0%, p53 reactivation 0%, GLP-1R inv ag 17% and LDHA block -9.
For NNC(=O)c1[nH]c2ccc(Br)cc2c1-c1ccccc1 the results were HEK293 tox -17%, GLP-1R agonist 11%, ClpP mod -2%, p53 reactivation 18%, GLP-1R inv ag inconclusive and LDHA block -4.
Screening Cc1cc(=O)[nH]c(-c2cccnc2)n1 returned HEK293 tox 14%, GLP-1R agonist 4%, p53 reactivation -1%, GLP-1R inv ag 12% and LDHA block -13.
For COc1cc(C(C)=O)ccc1COc1ccc(C(=O)OCC(=O)NC2CCS(=O)(=O)C2)cc1OC (centres undefined) the results were HEK293 tox 0%, GLP-1R agonist 10%, ClpP mod 2%, p53 reactivation -9%, GLP-1R inv ag 77% and LDHA block -3.
Screening CN(C(=O)Cn1ncc2c1-c1ccccc1OC2)c1ccc(Br)cc1 returned HEK293 tox 9%, ClpP mod -6%, GLP-1R inv ag inconclusive and LDHA block -8.
Screening Cc1ccc(-n2cnc3c(sc4nccc(N(C)C)c43)c2=O)cc1 returned HEK293 tox -3%, GLP-1R agonist 6%, ClpP mod -20%, p53 reactivation 2%, GLP-1R inv ag -30% and LDHA block -3.
O=C(NCCc1ccccc1)c1c[nH]c2ccc(S(=O)(=O)Nc3ccccc3F)cc2c1=O was read as HEK293 tox 4%, ClpP mod -7%, GLP-1R inv ag 8% and LDHA block 4.
For O=C(O)c1ccc(Cl)c(S(=O)(=O)Nc2ccccc2C(=O)Nc2ccc(Cl)cc2)c1 the results were HEK293 tox -9%, GLP-1R agonist -2%, p53 reactivation 14%, GLP-1R inv ag -15% and LDHA block -38*.
Screening CCCc1[nH]n(-c2ccc([N+](=O)[O-])cc2)c(=O)c1C=NCCc1c[nH]c2ccccc12 returned HEK293 tox -17%, GLP-1R agonist -4%, ClpP mod -6%, p53 reactivation 12%, GLP-1R inv ag inconclusive and LDHA block -14.
For O=C(OCc1cn([C@@H]2CN(C(=O)C3CCCCC3)[C@@H](c3ccc(Cl)cc3)C[C@H]2O)nn1)c1ccccc1 the results were HEK293 tox -18%, GLP-1R agonist 13%, ClpP mod 0%, GLP-1R inv ag -20% and LDHA block -35*.
`Cc1ccc(NC(=S)N(CCC(C)C)C(C)c2ccncc2)c(Cl)c1` (centres undefined) gave HEK293 tox -8%, GLP-1R agonist 13%, p53 reactivation 4%, GLP-1R inv ag 10µM* and LDHA block 0.
For Cc1ccc(S(=O)(=O)N2[C@@H](c3ccc(C(C)(C)C)cc3)C(C(=O)O)=CC[C@H]2c2cccc(Cl)c2)cc1 the results were HEK293 tox -16%, GLP-1R agonist -2%, ClpP mod 1%, p53 reactivation 2%, GLP-1R inv ag inconclusive and LDHA block 0.
Cc1ccc(N=c2c([N+](=O)[O-])nn(-c3ccc(Cl)cc3)n2O)cc1C was read as HEK293 tox 22%, GLP-1R agonist 11%, p53 reactivation inconclusive, GLP-1R inv ag 7% and LDHA block -13.
`CC(C)(C)C(c1nc2ccccc2[nH]1)n1c(-c2ccsc2)nc2ccccc21` (centres undefined) gave HEK293 tox inconclusive, ClpP mod -15%, GLP-1R inv ag 10µM* and LDHA block 5.
`Cc1cc(Nc2cccc(Cl)c2)nc(NCc2ccccc2)n1` gave HEK293 tox -11%, GLP-1R agonist 17%, ClpP mod inconclusive, p53 reactivation 7%, GLP-1R inv ag 10µM* and LDHA block -2.
Screening O=C(NCCN1CCOCC1)c1c[nH]c2ccc(S(=O)(=O)N3CCOCC3)cc2c1=O returned HEK293 tox 2%[1.53 µM], GLP-1R agonist 3%, ClpP mod 32µM*, p53 reactivation 3%, GLP-1R inv ag 6% and LDHA block -5.
`CCCn1nc(C(=O)N(C)CC(=O)Nc2ccc(OCC)c(OCC)c2)c2ccccc2c1=O` gave HEK293 tox 14%, GLP-1R agonist 0%, ClpP mod 25µM*, p53 reactivation -9%, GLP-1R inv ag 4% and LDHA block -11.
Screening Nc1nc(N2CCN(c3ccccn3)CC2)nc2ccccc12 returned HEK293 tox 9%, GLP-1R agonist 23%, ClpP mod -12%, p53 reactivation 17%, GLP-1R inv ag 10% and LDHA block -30*.
`Cc1ccccc1NC(=O)N(O)C1(C#N)CCCCC1` gave HEK293 tox -18%, GLP-1R agonist -1%, ClpP mod 32µM*, GLP-1R inv ag 17% and LDHA block 0.
